Measured values reported in article PMC5700166.

Molecular target: T1, GST-Nv-NF-kB (Ser allele) (Nematostella vectensis, UniProt A7UNT2 2-411)
T1 sequence: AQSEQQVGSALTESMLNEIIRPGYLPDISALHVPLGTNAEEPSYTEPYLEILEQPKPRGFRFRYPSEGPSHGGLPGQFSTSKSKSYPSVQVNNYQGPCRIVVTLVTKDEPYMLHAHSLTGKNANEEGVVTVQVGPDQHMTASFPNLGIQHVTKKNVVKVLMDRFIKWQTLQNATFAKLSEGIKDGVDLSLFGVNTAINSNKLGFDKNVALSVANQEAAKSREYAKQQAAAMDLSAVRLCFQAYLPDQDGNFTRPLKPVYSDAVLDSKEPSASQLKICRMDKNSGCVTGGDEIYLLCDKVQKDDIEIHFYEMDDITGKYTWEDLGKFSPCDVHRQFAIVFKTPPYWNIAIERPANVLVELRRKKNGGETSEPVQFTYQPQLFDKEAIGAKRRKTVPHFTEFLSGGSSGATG
Experiment: protein-binding microarray (PBM); PBM: ~300 nM protein, 6 mM HEPES pH 7.8, 80 mM KCl, 0.5 mM EDTA, 0.5 mM EGTA, 6% glycerol, 35 ng/ul poly-dIdC, 1% milk, 1 h, room temperature; Ap Aiptasia and Nv Nematostella (sea anemones) / Co Capsaspora / Aq Amphimedon (sponge) / Dm Drosophila / Hu human; RHD is the Rel homology domain; high values mean tight binding
Details: dsDNA, one strand shown

| Sequence | binding signal [z-score] |
| --- | --- |
| CCGATTAACATCAAATGGGAATTTGATGTTAATCGGGTCTTGATTCGCTTGACGCTGCTG | 4.87 |
| CCGATTAACATCAGGGGTATAACTGATGTTAATCGGGTCTTGATTCGCTTGACGCTGCTG | 1.03 |
| CCGATTAACATCAAATTCCCAGATGATGTTAATCGGGTCTTGATTCGCTTGACGCTGCTG | 3.83 |
| CCGATTAACATCAGGGGTTTCCATGATGTTAATCGGGTCTTGATTCGCTTGACGCTGCTG | 4 |
| CCGATTAACATCAAAAATCACCCTGATGTTAATCGGGTCTTGATTCGCTTGACGCTGCTG | 3.82 |
| CCGATTAACATCAAGTATTTCCCTGATGTTAATCGGGTCTTGATTCGCTTGACGCTGCTG | 5.24 |
| CCGATTAACATCAGGGAAACTCATGATGTTAATCGGGTCTTGATTCGCTTGACGCTGCTG | 4.62 |
| CCGATTAACATCAAAAGACCCCCTGATGTTAATCGGGTCTTGATTCGCTTGACGCTGCTG | 5.47 |
| CCGATTAACATCAGGGAAACCCATGATGTTAATCGGGTCTTGATTCGCTTGACGCTGCTG | 3.84 |
| CCGATTAACATCAGGTAATTTACTGATGTTAATCGGGTCTTGATTCGCTTGACGCTGCTG | 3.5 |
| CCGATTAACATCAACCCTCCCCCTGATGTTAATCGGGTCTTGATTCGCTTGACGCTGCTG | 3.85 |
| CCGATTAACATCAGGGGCTACCCTGATGTTAATCGGGTCTTGATTCGCTTGACGCTGCTG | 2.1 |
| CCGATTAACATCAGGAATTTACCTGATGTTAATCGGGTCTTGATTCGCTTGACGCTGCTG | 4.26 |
| CCGATTAACATCAGATTTCCCACTGATGTTAATCGGGTCTTGATTCGCTTGACGCTGCTG | 3.83 |
